The text below walks through data of PubChem BioAssay (NCATS).

SMILES strings stand for the structures. Records with an inconclusive call do not appear. The source made the active and inactive calls. The call rests on the fitted dose curve; in most records, active means well fitted cell-killing curve with a large enough effect; inconclusive means small, poorly fitted or top-dose-only effect, or effect the other way; inactive means flat fitted curve, though single readings scatter.

The experiment concerns SKOV3. The experiment in a line: Primary qHTS to identify gynecologic anti-cancer compounds using libraries of approved drugs and bioactive compounds (AID 1345084). Further: nearly all actives have a fitted effect of over 55% in size. The conditions noted are these: Gynecologic cancer cell panel viability, ATPlite luminescence, 48 h; series mostly up to 57.5 µM. In short, it runs like this:
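Measured: luminescence after ATPlite addition (15 min, RT). Exposure: 48 h, 37 C, 5% CO2.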
For orientation: Quantitative high-throughput screening tests each substance at several concentrations.
Regarding `COc1cccc([C@@]2(O)CCCC[C@@H]2CN(C)C)c1`, the outcome was inactive.
`C#C[C@]1(O)CC[C@H]2[C@@H]3CCC4=CC(=O)CC[C@]4(C)[C@H]3CC[C@@]21C`: the result was inactive.
With `COP(=S)(OC)Oc1ccc(S(=O)(=O)N(C)C)cc1`, the molecule was called inactive.
Take `C[N+]1(CCF)[C@@H]2CC[C@H]1CC(OC(=O)C(O)(c1ccccc1)c1ccccc1)C2` (some centres undefined): the call was inactive.
For `Nc1ccccc1`, the call was inactive.
The value for `CN1C(=O)NC(=O)C(C)(C2=CCCCC2)C1=O` (centres undefined) was “inactive”; that for `CCC1(CC)C(=O)C=CNC1=O` was “inactive”.
Then `O=c1oc2ccccc2c(O)c1Cc1c(O)c2ccccc2oc1=O`, with “inactive”.
In the case of `COC(=O)[C@@H](N)CCCN/C(N)=N/[N+](=O)[O-]`, the molecule was classed as inactive.
In the case of `Cc1ncsc1CCCl`, the call was inactive.
The value for `COC(=O)C(Cl)C(=O)OC` was “inactive”.
Then `CN(C)CCc1c[nH]c2cccc(OP(=O)(O)O)c12`, with “inactive”; and `O=[N+]([O-])O[C@H]1CO[C@H]2[C@@H]1OC[C@H]2O[N+](=O)[O-]`, with “inactive”.
In the case of `CC(C)NC(C)C`, the call was inactive.
Turning to `O=C1OC(c2ccc(O)c(S(=O)(=O)O)c2)(c2ccc(O)c(S(=O)(=O)O)c2)c2c(Br)c(Br)c(Br)c(Br)c21`, the molecule was classed as inactive.
The value for `CCC1(c2ccccc2)C(=O)N(COC)C(=O)N(COC)C1=O` was “inactive”.
Consider `CCOC(=O)CC(SP(=S)(OC)OC)C(=O)OCC` (centres undefined), for which the molecule was classed as inactive.
Turning to `CC(=O)OCC1=C(C(=O)O)N2C(=O)[C@@H](N)[C@H]2SC1`, the molecule was classed as inactive.
`CC1(C)C(C=C(Cl)Cl)C1C(=O)OC(C#N)c1cccc(Oc2ccccc2)c1` (centres undefined): the molecule was called inactive.
As to `O=C(N/N=C/c1ccc([N+](=O)[O-])o1)c1cc([N+](=O)[O-])cc([N+](=O)[O-])c1O`, the molecule was called inactive.
On to `CC(=O)NC1CCSC1=O` (centres undefined), for which the molecule was called inactive.
Then `CCCCCCC(=O)CCCCCC/C=C/C[C@@H](O)[C@H](O)[C@@](N)(CO)C(=O)O`, with “inactive”.
Then `CC(C)c1cccc(C(C)C)c1O`, with “inactive”; and `COP(=S)(OC)Oc1cc(Cl)c(Cl)cc1Cl`, with “inactive”; and `O=c1[nH]oc2c1CCNC2`, with “inactive”.
The value for `NCCc1ccc(O)cc1` was “inactive”; that for `O=C1c2ccccc2C(=O)C1C(=O)C(c1ccccc1)c1ccccc1` was “inactive”; that for `NC1=NC(=O)C(c2ccccc2)O1` (centres undefined) was “inactive”.
For `C[C@@H](N)[C@@H](O)c1ccccc1`, the molecule was called inactive.
The value for `c1ccc2c(c1)sc1ccccc12` was “inactive”; that for `CN1CC[C@]23c4c5ccc(O)c4O[C@H]2[C@@H](O)CC[C@H]3[C@H]1C5` was “inactive”; that for `c1ccc(CN2CCNCC2)cc1` was “inactive”.
Take `CCC(C)(C)c1ccc(O)cc1`: the outcome was inactive.
The value for `CNC(C)(C)Cc1ccccc1` was “inactive”.
